The structures appear in SMILES notation. The source made the active and inactive calls. Unless noted, the rule behind the calls is not given here.

The nature of test [1]: anti-His antibody binders, primary screen, artefact control for SMM control protein annotation, biochemical, small-molecule microarray, 635 nm fluorescence (AID 1128).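 Note: score merges feature fluorescence with signal-to-noise for each printed compound spot.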 Conditions: anti-His Alexa647 antibody binding, higher = more signal.
The subject of test [2] is Human papillomavirus type 1a E7 protein (residues 1-88). In words: HPV1a E7 small-molecule binders, primary screen, biochemical, small-molecule microarray, residues 1-88, 635 nm (AID 1129). Conditions: small-molecule microarray binding, fluorescence 635 nm; higher = more signal.
Test [3] deals with Focal adhesion kinase 1 (Homo sapiens) (UniProt Q05397). As to the kind of experiment: small-molecule microarray binders of FAK, primary screen, biochemical, 635/667 nm fluorescence, BSA, DTT (AID 1130).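 Note: composite of spot emission at 667 nm and signal to noise over triplicate slides.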 Conditions: PTK2 binding, 635 nm fluorescence, higher = more signal.
Test [4] concerns Fibrinogen (Alexa647-labelled). In words: fibrinogen binders on compound microarrays, profiling panel, artefact control for SMM control-protein annotation, biochemical, small-molecule microarray, 635/667 nm fluorescence (AID 1131).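 Note: z-score merges 667 nm fluorescence with per-spot signal-to-noise over triplicate slides.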 Conditions: fibrinogen-A647 binding fluorescence, higher = more signal.
The target in test [5] is Follistatin (Homo sapiens) (UniProt P19883). As to the kind of experiment: follistatin binders on small-molecule microarrays, primary screen, biochemical, small-molecule microarray, 635/667 nm fluorescence (AID 1132). Conditions: FST binding, 635 nm fluorescence, higher = more signal.
Test [6] addresses Fibroblast growth factor 2 (Homo sapiens) (UniProt P09038). As to the kind of experiment: FGF2 binders on small-molecule microarrays, primary screen, biochemical, small-molecule microarray, 635/667 nm fluorescence (AID 1133). Conditions: small-molecule microarray binding, FGF2, fluorescence 635/667; higher = more signal.
A short description of test [7]: mitochondrial membrane potential change in A549 cells, profiling panel, cell-based, JC-1 fluorescence, basal, 24 h, 100 nL (AID 1138).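 Note: A549 lung adenocarcinoma cells under basal conditions with no added stimulus; test concentration not given here.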 Conditions: higher = more signal.
The test system of a further test is Lefty1. In words: Lefty1 binders on small-molecule microarrays, primary screen, biochemical, small-molecule microarray, 635/667 nm fluorescence (AID 1139). Conditions: small-molecule microarray binding, fluorescence 635/667; higher = more signal.
Test [8] has as its system wheat germ agglutinin (Triticum aestivum), Alexa647-labelled. In words: wheat germ agglutinin binders on compound microarrays, profiling panel, artefact control for SMM control-protein annotation, biochemical, small-molecule microarray, 635/667 nm fluorescence (AID 1140).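 Note: score merges 667 nm feature emission with signal to noise over triplicate slides.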 Conditions: WGA-A647 binding, 635 nm fluorescence, higher = more signal.
In test [9] the target is Luciferin 4-monooxygenase (Photinus pyralis) (UniProt P08659). In words: firefly luciferase enzyme inhibitors, primary screen, biochemical, luminescence, purified enzyme, 2006 set (AID 1141).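 Note: cell-free assay with purified firefly luciferase at 100 ng per well in PBS; test concentration not given here.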 Conditions: SteadyGlo luminescence, 30 min, higher = more signal, called active from +8 up or from −8 down.
The test system of test [10] is Wnt5a (protein binding on small-molecule microarray). In words: Wnt5a binders on small-molecule microarray, primary screen, biophysical, 635/667 nm fluorescence (AID 1142).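 Note: fluorescence read at 667 nm with signal to noise per printed feature.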 Conditions: 635 nm fluorescence, higher = more signal.
The nature of test [11]: cell viability in Huh7 cells, primary screen, cytotoxicity control for HCV replication inhibitor project, CellTiter-Glo luminescence, basal, 48 h (AID 1143).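 Note: Huh7 hepatoma cells carrying a hepatitis C replication reporter with no stimulus; test concentration not given here.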 Conditions: Huh7 HCV replicon, higher = more signal, called active from +8 up or from −8 down.
Test [12] can be described thus: P. aeruginosa biofilm formation inhibitors, primary screen, PAO1 strain, BacTiter-Glo luminescence, LB-PBS (AID 1144). Conditions: 12 h, higher = more signal.
Test [13] can be described thus: CREB reporter modulators without forskolin, primary screen, cell-based, PC12, CRE-LacZ reporter, unstimulated (AID 1145). Conditions: no forskolin, luminescence, 4.5 h, higher = more signal, called active from +8 up or from −8 down.
Test [14] in a line: CREB reporter modulators under forskolin, primary screen, cell-based, PC12, CRE-LacZ reporter, forskolin-stimulated (AID 1146).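 Note: PC12 cells with 6xCRE LacZ reporter stimulated by forskolin 10 µM; beta-galactosidase reporter signal reflecting CREB driven transcription.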 Conditions: luminescence, 4.5 h, higher = more signal, called active from +8 up or from −8 down.
Test [15] addresses Streptavidin (Streptomyces avidinii) (UniProt P22629). In words: streptavidin binders on small-molecule microarray, primary screen, artefact control for SMM compound annotation, biophysical, 635/667 nm fluorescence (AID 1147).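 Note: signal reflects streptavidin binding to arrayed compounds as a control protein.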 Conditions: streptavidin binding, higher = more signal.
A short description of test [16]: small-molecule binders of probe aInhba, primary screen, biochemical, small-molecule microarray, 635/667 nm fluorescence (AID 1148).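 Note: score merges 667nm spot fluorescence with signal-to-noise for antibody binding to printed compounds.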 Conditions: higher = more signal.
For test [17], the target named is Torsin-1A (Homo sapiens) (UniProt O14656). As to the kind of experiment: torsin A binders from cell lysate, primary screen, small-molecule microarray, wild-type, 635/667 nm (AID 1149). Conditions: COS7 hTOR1A-WT lysate, 635 nm fluorescence, higher = more signal.
The target is the same in test [18]. As to the kind of experiment: small-molecule binders of mutant TOR1A in lysate, primary screen, cell lysate, small-molecule microarray, COS7 lysate, 635/667 nm fluorescence (AID 1150).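 Note: score pools 667 nm emission and signal to noise measuring lysate protein binding.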 Conditions: COS7 hTOR1A mutant lysate, 635 nm fluorescence, higher = more signal.
The subject of test [19] is Sonic hedgehog protein (Shh). In words: small-molecule binders of Shh protein, primary screen, biochemical, small-molecule microarray, 635/667 nm fluorescence (AID 1151).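 Note: Shh protein binding to compounds spotted on small-molecule microarray slides; score combines spot fluorescence intensity with signal-to-noise across triplicate slides.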 Conditions: small-molecule microarray binding, 635 nm fluorescence; higher = more signal.

Torsin-1A (Homo sapiens), sequence (O14656 whole entry, looked up): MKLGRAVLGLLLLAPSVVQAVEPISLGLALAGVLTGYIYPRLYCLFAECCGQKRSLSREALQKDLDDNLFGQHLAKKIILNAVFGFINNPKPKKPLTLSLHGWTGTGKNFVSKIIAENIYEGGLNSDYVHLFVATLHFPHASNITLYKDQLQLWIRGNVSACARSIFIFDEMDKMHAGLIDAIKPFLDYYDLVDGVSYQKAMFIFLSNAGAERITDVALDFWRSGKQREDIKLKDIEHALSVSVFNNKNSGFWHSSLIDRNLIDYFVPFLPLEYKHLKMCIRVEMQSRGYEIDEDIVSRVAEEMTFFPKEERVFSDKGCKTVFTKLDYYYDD
Streptavidin (Streptomyces avidinii), sequence (P22629 whole entry, looked up): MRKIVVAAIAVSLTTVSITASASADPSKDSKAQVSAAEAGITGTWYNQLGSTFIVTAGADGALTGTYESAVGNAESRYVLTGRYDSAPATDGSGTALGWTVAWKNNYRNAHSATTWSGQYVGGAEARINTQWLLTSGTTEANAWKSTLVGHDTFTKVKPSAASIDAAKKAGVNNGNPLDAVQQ
Fibroblast growth factor 2 (Homo sapiens), sequence (P09038 whole entry, looked up): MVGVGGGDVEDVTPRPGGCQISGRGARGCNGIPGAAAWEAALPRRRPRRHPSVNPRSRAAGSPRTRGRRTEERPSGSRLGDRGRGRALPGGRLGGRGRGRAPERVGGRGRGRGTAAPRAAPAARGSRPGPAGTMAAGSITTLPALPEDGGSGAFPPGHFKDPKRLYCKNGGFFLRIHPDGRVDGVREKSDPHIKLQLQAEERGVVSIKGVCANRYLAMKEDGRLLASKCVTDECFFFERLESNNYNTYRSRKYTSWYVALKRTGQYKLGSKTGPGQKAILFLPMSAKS
Luciferin 4-monooxygenase (Photinus pyralis), sequence (P08659 whole entry, looked up): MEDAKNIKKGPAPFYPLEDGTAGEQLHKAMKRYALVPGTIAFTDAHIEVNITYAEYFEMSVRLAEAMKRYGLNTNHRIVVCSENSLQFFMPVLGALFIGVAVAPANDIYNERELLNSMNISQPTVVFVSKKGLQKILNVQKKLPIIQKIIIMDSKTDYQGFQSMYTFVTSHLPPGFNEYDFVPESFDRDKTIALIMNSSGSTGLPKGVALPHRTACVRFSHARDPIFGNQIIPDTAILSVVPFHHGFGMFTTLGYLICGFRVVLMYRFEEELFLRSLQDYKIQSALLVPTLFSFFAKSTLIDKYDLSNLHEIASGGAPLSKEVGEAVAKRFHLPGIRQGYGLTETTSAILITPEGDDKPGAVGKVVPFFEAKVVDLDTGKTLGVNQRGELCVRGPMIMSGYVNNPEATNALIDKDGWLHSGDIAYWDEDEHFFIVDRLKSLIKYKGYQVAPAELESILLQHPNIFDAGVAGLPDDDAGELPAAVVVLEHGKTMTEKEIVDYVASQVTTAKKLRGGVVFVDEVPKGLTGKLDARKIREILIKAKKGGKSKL
Focal adhesion kinase 1 (Homo sapiens), sequence (Q05397 whole entry, looked up): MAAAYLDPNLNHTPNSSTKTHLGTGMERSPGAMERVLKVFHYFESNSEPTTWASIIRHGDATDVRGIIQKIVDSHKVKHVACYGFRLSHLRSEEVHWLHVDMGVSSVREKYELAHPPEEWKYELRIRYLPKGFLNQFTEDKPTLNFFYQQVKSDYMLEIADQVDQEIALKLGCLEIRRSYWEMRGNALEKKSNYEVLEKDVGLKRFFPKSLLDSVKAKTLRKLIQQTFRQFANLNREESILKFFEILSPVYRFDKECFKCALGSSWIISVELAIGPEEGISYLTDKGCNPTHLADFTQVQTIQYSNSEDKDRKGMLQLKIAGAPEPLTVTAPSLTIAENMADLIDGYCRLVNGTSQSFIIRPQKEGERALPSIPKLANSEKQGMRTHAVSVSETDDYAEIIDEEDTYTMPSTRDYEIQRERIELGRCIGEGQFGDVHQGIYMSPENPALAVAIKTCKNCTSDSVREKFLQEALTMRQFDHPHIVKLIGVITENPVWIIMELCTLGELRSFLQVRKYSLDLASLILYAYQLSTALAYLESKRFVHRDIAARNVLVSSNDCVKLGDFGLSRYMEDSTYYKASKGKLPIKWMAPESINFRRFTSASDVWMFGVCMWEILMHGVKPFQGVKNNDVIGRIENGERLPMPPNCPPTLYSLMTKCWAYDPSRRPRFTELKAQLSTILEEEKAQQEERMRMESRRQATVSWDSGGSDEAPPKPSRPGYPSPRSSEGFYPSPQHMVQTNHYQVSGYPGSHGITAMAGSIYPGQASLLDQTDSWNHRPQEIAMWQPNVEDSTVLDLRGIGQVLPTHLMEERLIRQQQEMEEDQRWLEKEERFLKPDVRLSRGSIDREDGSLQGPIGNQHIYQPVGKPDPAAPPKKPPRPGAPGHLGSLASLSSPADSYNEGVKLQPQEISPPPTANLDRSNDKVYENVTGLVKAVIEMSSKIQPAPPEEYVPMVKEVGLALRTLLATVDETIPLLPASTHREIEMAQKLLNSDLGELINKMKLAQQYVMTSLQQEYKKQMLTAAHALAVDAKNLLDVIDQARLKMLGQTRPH
Follistatin (Homo sapiens), sequence (P19883 whole entry, looked up): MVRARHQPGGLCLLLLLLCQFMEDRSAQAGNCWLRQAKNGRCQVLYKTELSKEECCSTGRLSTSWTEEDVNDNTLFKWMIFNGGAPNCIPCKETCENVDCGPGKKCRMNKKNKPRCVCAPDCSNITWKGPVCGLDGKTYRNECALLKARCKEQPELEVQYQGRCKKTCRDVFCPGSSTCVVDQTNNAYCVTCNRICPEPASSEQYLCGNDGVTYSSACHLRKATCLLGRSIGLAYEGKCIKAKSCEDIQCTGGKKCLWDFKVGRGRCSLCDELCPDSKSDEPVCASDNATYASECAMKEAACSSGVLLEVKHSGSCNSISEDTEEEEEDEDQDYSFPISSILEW

For `COC(=O)C(CC#Cc1ccc2c(c1)[C@]1(C(=O)N2)[C@H](c2ccc(O)cc2)N2[C@H](c3ccccc3)[C@H](c3ccccc3)OC(=O)[C@H]2[C@@H]1C(=O)Nc1nc2ccccc2s1)C(=O)OC`, the composite z-score in [1] worked out at 1.8; in test [2] it was 1.22; in [3], 0.833; in test [4], 0.96; in test [5] it was 1.1; in test [6] it was 1.22. In addition, the composite z-score in the test with Lefty1 turned out to be 1.23; in test [8] it was 0.471; in test [10] it was 0.695; in test [15], 0.458; in test [16], 0.373; in the test with Torsin-1A (Homo sapiens) [17], 1.41. Moreover, the composite z-score with Torsin-1A (Homo sapiens) [18] came to 1.21; in test [19] it was 1.62. The z-score was -1.7 in [7]; -1.63 (inactive) in test [9]; -2.01 (inactive) in test [11]; -1.45 (inactive) in [12]; 1.15 (inactive) in [13]; -0.5 (inactive) in test [14].

For the molecule `CC(C)C(CO)N1C(=O)[C@@H]2[C@H]3C(=O)OCC=C[C@H]3OC23C=CCN(C(C)C)C(=O)[C@@H]13` (stereo not given in full), the composite z-score in [1] was 0.443; in test [2], -0.349; in [3], 0.0732; in test [4], -0.841; in [5] it was 0.405; in test [6], -0.501. The composite z-score with Lefty1 is 0.433; in [8], -0.131; in test [10] it was -0.3; in [15] it was -0.629; in [16], -0.0963; with Torsin-1A (Homo sapiens) [17] it was -0.543. Further, the figures for the composite z-score (with Torsin-1A (Homo sapiens) [18]; in test [19]) were -0.374 and 0.841, respectively. In addition, the z-score in test [7] is -0.654; in [9], 0.316 (inactive); in [11], -0.602 (inactive); in test [12] it was -0.1 (inactive); in [13], -0.757 (inactive); in test [14], -0.681 (inactive).

As for `CCN(CC)c1ccc(N2CC=CC34O[C@@H]5/C=C\CCC(C)OC(=O)C5[C@H]3C(=O)N(C(CO)C(C)C)[C@@H]4C2=O)cc1` (stereo not given in full), the composite z-score in [1] is -0.264; in [2] it was -0.651; in test [3], 0.174; in test [4], -0.4; in test [5] it was -0.452; in [6] it was 0.0509. The composite z-score in the test with Lefty1 is -0.674; in [8] it was -0.558; in [10], -0.443; in test [15] it was -0.826; in [16] it was -0.108; with Torsin-1A (Homo sapiens) [17], -0.918. For the same molecule, the composite z-score in the test with Torsin-1A (Homo sapiens) [18] is -1.32; in test [19] it was 0.661. In addition, the z-score was 0.93 in test [7]; -1.09 (inactive) in [9]; -0.122 (inactive) in test [11]; 0.805 (inactive) in [12]; 0.337 (inactive) in test [13]; 0.199 (inactive) in [14].

For `C=CCOC(=O)[C@@H]1[C@H]2C(=O)O[C@H](c3ccccc3)[C@H](c3ccccc3)N2[C@H](c2ccc(OCCOC(=O)[C@@H]3C[C@@H]4C(=O)N[C@@H](CCCC[N+](C)(C)C)C(=O)N4[C@@H]3c3cccc(OCCO)c3)cc2)[C@@]12C(=O)Nc1ccc(I)cc12`, the composite z-score in [1] was 1.13; in test [2] it was 1.17; in test [3], 1.15; in test [4] it was 0.531; in test [5], 1.41; in test [6], 1.79. Moreover, the composite z-score in the test with Lefty1 is 1.64; in test [8] it was 0.347; in test [10] it was 0.596; in test [15] it was 0.337; in test [16], -0.122; with Torsin-1A (Homo sapiens) [17] it was 0.993. Also, the figures for the composite z-score (in the test with Torsin-1A (Homo sapiens) [18]; in test [19]) were 1.15 and 1.99, respectively. For the same molecule, the z-score is -1.2 in test [7]; -1.82 (inactive) in test [9]; -2.13 (inactive) in [11]; -1.22 (inactive) in test [12]; 0.0084 (inactive) in test [13]; 1.83 (inactive) in test [14].

As to `OC([C@@H]1CC(c2ccccc2)=NO1)[C@H]1CC(c2ccccc2)=NO1` (stereo not given in full), the composite z-score in test [1] is 0.176; in [2], -0.236; in [3], -0.141; in test [4], 0.0985; in test [5] it was 0.0914; in test [6], 0.128. Moreover, the composite z-score in the test on Lefty1 is 0.484; in test [8], -0.259; in [10] it was 0.0286; in test [15], 0.133; in test [16], 0.027; with Torsin-1A (Homo sapiens) [17], 0.0801. Besides, the composite z-score is -0.174 in the test with Torsin-1A (Homo sapiens) [18] and 0.394 in test [19]. The z-score in [7] was -0.0913; in test [9] it was -1.46 (inactive); in [11] it was -0.263 (inactive); in test [12], -0.00202 (inactive); in test [13], 2.31 (inactive); in test [14], -0.487 (inactive).
